From the supplement of paper PMC4466140

How the values were obtained:
Experiment in all cases: SPOT peptide array binding signal intensity (averaged, normalized) (arbitrary units (background-subtracted, floor 0; scale differs between SH3 domains)); higher = stronger binding of the SH3 domain to the peptide
[1] = target: AgAbp1
Procedure, shortened: (§1)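 To measure binding, SH3 domains from four yeast species were fused to GST, expressed in E. coli BL21(DE3) and purified on glutathione Sepharose. Each domain was incubated at 10 μg/ml overnight at 4°C on cellulose membranes with synthetic 15-mer peptides whose cysteines were replaced by serines. Anti-GST antibody, an HRP anti-mouse secondary and luminol were used for detection, and images were quantified with Genespotter. Reported binding signal is normalized, background-subtracted spot intensity averaged over replicates, in arbitrary units that differ between domains.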

[2] = target: AgBbc1
Procedure, shortened: as §1

[3] = target: AgBem1-D1
Procedure, shortened: as §1

[4] = target: AgBzz1-D1
Procedure, shortened: as §1

[5] = target: AgBzz1-D2
Procedure, shortened: as §1

[6] = target: AgCyk3
Procedure, shortened: as §1

[7] = target: AgFus1
Procedure, shortened: as §1

[8] = target: AgHof1
Procedure, shortened: as §1

[9] = target: AgHse1
Procedure, shortened: as §1

[10] = target: AgLsb1
Procedure, shortened: as §1

[11] = target: AgLsb4
Procedure, shortened: as §1

[12] = target: AgMyo5
Procedure, shortened: as §1

[13] = target: AgNbp2
Procedure, shortened: as §1

[14] = target: AgRvs167
Procedure, shortened: as §1

[15] = target: AgSho1
Procedure, shortened: as §1

[16] = target: AgSla1-D1-D2
Procedure, shortened: as §1

[17] = target: AgSla1-D3
Procedure, shortened: as §1

[18] = target: CaAbp1-D1
Procedure, shortened: as §1

[19] = target: CaAbp1-D2
Procedure, shortened: as §1

[20] = target: CaBbc1
Procedure, shortened: as §1

[21] = target: CaBem1-D1
Procedure, shortened: as §1

[22] = target: CaBzz1-D1
Procedure, shortened: as §1

[23] = target: CaBzz1-D2
Procedure, shortened: as §1

[24] = target: CaCyk3
Procedure, shortened: as §1

[25] = target: CaFus1
Procedure, shortened: as §1

[26] = target: CaHof1
Procedure, shortened: as §1

[27] = target: CaHse1
Procedure, shortened: as §1

[28] = target: CaLsb1
Procedure, shortened: as §1

[29] = target: CaLsb4
Procedure, shortened: as §1

[30] = target: CaMyo5
Procedure, shortened: as §1

[31] = target: CaNbp2
Procedure, shortened: as §1

[32] = target: CaRvs167
Procedure, shortened: as §1

[33] = target: CaRvs167-3
Procedure, shortened: as §1

[34] = target: CaSho1
Procedure, shortened: as §1

[35] = target: CaSla1-D1-D2
Procedure, shortened: as §1

[36] = target: CaSla1-D3
Procedure, shortened: as §1

[37] = target: ScAbp1
Procedure, shortened: as §1

[38] = target: ScBbc1
Procedure, shortened: as §1

[39] = target: ScBem1-D1
Procedure, shortened: as §1

[40] = target: ScBzz1-D1
Procedure, shortened: as §1

[41] = target: ScBzz1-D2
Procedure, shortened: as §1

[42] = target: ScCyk3
Procedure, shortened: as §1

[43] = target: ScFus1
Procedure, shortened: as §1

[44] = target: ScHof1
Procedure, shortened: as §1

[45] = target: ScHse1
Procedure, shortened: as §1

[46] = target: ScLsb1
Procedure, shortened: as §1

[47] = target: ScLsb2
Procedure, shortened: as §1

[48] = target: ScLsb3
Procedure, shortened: as §1

[49] = target: ScLsb4
Procedure, shortened: as §1

[50] = target: ScMyo3
Procedure, shortened: as §1

[51] = target: ScMyo5
Procedure, shortened: as §1

[52] = target: ScNbp2
Procedure, shortened: as §1

[53] = target: ScPex13
Procedure, shortened: as §1

[54] = target: ScRvs167
Procedure, shortened: as §1

[55] = target: ScSho1
Procedure, shortened: as §1

[56] = target: ScSla1-D1-D2
Procedure, shortened: as §1

[57] = target: ScSla1-D3
Procedure, shortened: as §1

[58] = target: SpAbp1-D1
Procedure, shortened: as §1

[59] = target: SpBbc1
Procedure, shortened: as §1

[60] = target: SpBzz1-D1
Procedure, shortened: as §1

[61] = target: SpBzz1-D2
Procedure, shortened: as §1

[62] = target: SpCyk3
Procedure, shortened: as §1

[63] = target: SpHof1
Procedure, shortened: as §1

[64] = target: SpHof1-2
Procedure, shortened: as §1

[65] = target: SpHof1-3
Procedure, shortened: as §1

[66] = target: SpHse1
Procedure, shortened: as §1

[67] = target: SpLsb1
Procedure, shortened: as §1

[68] = target: SpLsb4
Procedure, shortened: as §1

[69] = target: SpMyo1
Procedure, shortened: as §1

[70] = target: SpNbp2
Procedure, shortened: as §1

[71] = target: SpPex13
Procedure, shortened: as §1

[72] = target: SpRvs167
Procedure, shortened: as §1

[73] = target: SpSla1-D1-D2
Procedure, shortened: as §1

[74] = target: SpSla1-D3
Procedure, shortened: as §1

Measured: SPOT peptide array binding signal intensity

SPLGAPPPPPHKDHL
1260: [69]
2: [71]
176: [60]
≤ 0: [1] | [2] | [3] | [4] | [7] | [8] | [9] | [10] | [11] | [13] | [15] | [17] | [18] | [19] | [20] | [21] | [23] | [24] | [25] | [26] | [28] | [29] | [31] | [33] | [34] | [35] | [36] | [37] | [38] | [39] | [41] | [42] | [43] | [45] | [46] | [47] | [48] | [49] | [52] | [53] | [55] | [56] | [57] | [58] | [59] | [61] | [62] | [63] | [65] | [66] | [67] | [68] | [70] | [74]
3: [5] | [32]
11: [40]
1: [6] | [27] | [54] | [64] | [73]
931: [50]
1.5: [44]
13.5: [30]
546: [12]
2.83: [14]
670: [51]
8.5: [22]
6: [16]
0.167: [72]
